# Results: PubChem BioAssay (NCATS)
# Several values for one entry are separate records, joined by “and”; a condition that tells them apart may be missing. Equal entries are not always repeated. Records with an inconclusive call do not appear. A call without a number means that no potency is given here. Activity calls are given as the source filed them. Unless noted, the call rests on the fitted dose curve; in most records, active means well fitted curve in the direction sought with a large enough effect; inconclusive means small, poorly fitted or top-dose-only effect, or another doubt; inactive means no such curve, though single readings can be large; an effect the other way counts as inactive or inconclusive.
# Experiments:
# [1] = qHTS for Inhibitors of the Functional Ribonucleoprotein Complex (vRNP) of Lassa (LASV) Arenavirus: LASV Primary Screen - GLuc reporter signal (AID 1347082; calls by dose curve; tested in HEK293 reporter line; further: nearly all actives have a fitted effect of over 60% in size; further: potency means the concentration at half of the fitted maximal effect)
# [2] = Primary qHTS for inhibitors of MERS-S pseudo-typed particle cell entry (AID 1479149; calls by dose curve; further: nearly all actives have a fitted effect of over 60% in size)
# Furin (Homo sapiens) = Furin (Homo sapiens) (UniProt P09958); assay: Furin counterscreen qHTS for Zika virus inhibitors (AID 1347149);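 further: purified recombinant full-length human furin enzyme at 5 nM; fluorescence gain from furin cutting a BOC-RVRR-AMC peptide substrate over 15 min; top concentration of the series differs between compounds; nearly all actives have a fitted effect of over 70% in size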
# Sequence of Furin (Homo sapiens) (P09958 whole entry, looked up): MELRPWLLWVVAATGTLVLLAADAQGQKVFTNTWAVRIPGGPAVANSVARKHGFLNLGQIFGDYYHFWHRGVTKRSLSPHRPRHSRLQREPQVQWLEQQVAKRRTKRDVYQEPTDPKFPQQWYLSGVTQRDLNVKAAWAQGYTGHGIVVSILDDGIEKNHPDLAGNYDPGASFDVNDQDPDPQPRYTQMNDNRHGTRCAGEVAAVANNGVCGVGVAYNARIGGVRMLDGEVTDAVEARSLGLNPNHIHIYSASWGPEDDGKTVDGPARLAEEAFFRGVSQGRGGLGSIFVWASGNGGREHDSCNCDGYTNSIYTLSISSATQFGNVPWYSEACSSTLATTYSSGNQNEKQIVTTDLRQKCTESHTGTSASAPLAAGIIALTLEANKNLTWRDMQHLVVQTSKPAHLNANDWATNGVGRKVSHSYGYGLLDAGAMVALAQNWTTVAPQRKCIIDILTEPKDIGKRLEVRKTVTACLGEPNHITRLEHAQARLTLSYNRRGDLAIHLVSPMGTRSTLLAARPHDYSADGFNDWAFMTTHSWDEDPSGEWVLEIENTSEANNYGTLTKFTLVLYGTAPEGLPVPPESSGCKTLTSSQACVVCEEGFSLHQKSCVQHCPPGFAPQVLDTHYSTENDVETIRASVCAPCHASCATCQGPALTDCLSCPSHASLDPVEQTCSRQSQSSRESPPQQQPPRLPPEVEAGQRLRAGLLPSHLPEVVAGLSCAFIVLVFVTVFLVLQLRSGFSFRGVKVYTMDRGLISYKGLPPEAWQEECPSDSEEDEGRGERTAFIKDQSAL
# How it was run: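 Counterscreen measures cleavage of 2 microM BOC-RVRR-AMC, below its ~15 microM Km, by 5 nM full-length human furin at pH 7.0 after a 15-min compound preincubation. Inhibition derives from the 15-min fluorescence increase at 37C.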
# [3] = system: Zika virus NS2B-NS3 protease (unlinked); assay: Optimization of GU AMC qHTS for Zika virus inhibitors: Unlinked NS2B-NS3 protease assay (AID 1347151); further: nearly all actives have a fitted effect of over 80% in size
# How it was run: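 Noncovalent NS2B hydrophilic domain–NS3 protease complex (25 nM final) in 10 mM Tris-HCl pH 8.0, 0.01% Tween 20; AMC substrate, room temperature 15 min (~20% conversion); fluorescence change normalized, 4-parameter Hill fit.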
# [4] = HepG2 cells viability qHTS for Zika virus inhibitors (AID 1347168)
# How it was run: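 qHTS titration; 24-48 h compound exposure, 37 degrees C/5% CO2; DMEM, 4% FBS; CellTiter Glo ATP luminescence.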
# [5] = target: Thyroid hormone receptor beta (Homo sapiens) (UniProt P10828); assay: qHTS assay for small molecule agonists of thyroid hormone receptor beta signaling (AID 588545; calls by dose curve)
# Sequence of Thyroid hormone receptor beta (Homo sapiens) (P10828 whole entry, looked up): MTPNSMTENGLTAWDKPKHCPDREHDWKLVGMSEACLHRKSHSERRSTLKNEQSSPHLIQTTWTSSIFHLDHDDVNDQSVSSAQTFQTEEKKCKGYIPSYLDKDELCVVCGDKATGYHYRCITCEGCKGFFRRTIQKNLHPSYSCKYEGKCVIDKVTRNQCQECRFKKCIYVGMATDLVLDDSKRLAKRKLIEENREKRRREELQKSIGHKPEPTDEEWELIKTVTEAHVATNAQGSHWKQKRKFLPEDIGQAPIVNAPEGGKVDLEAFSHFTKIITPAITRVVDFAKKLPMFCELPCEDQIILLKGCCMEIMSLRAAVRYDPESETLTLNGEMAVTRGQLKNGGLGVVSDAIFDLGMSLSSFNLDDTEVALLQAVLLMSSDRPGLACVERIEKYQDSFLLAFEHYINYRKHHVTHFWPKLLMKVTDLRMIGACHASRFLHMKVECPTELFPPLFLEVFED
# How it was run: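 Agonist activity was read as beta-lactamase CCF4 fluorescence (405 ex, 460/530 em), scaled between DMSO (0%) and 10 nM T3 (100%), then Hill-fitted for EC50 and efficacy. HEK 293 TR-UAS-bla cells in 2% charcoal/dextran FBS medium were exposed 18 h at 37 C.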
# [6] = qHTS assay for small molecule activators of the nuclear factor-kappa B (NF-kB) signaling pathway (AID 651749; active means well fitted activation curve with a large enough effect in the signal ratio; the % refers to the signal ratio); settings: NF-kB-bla ME-180 cells, beta-lactamase FRET ratio, 16 h; activation: stronger effect = higher value
# How it was run: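 In this qHTS format, compounds acting as activators increase NF-kB-driven beta-lactamase in ME-180 cells, measured as disrupted FRET after 16 hr exposure at 37C and 5% CO2.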
# [7] = target: Peroxisome proliferator-activated receptor alpha (Homo sapiens) (UniProt Q07869); assay: qHTS assay for small molecule agonists of the peroxisome proliferator-activated receptor alpha (PPARalpha) signaling pathway (AID 651778); settings: PathHunter PPARalpha complementation, chemiluminescence, 6 h; stronger effect = higher value
# Sequence of Peroxisome proliferator-activated receptor alpha (Homo sapiens) (Q07869 whole entry, looked up, the tested form may be a part): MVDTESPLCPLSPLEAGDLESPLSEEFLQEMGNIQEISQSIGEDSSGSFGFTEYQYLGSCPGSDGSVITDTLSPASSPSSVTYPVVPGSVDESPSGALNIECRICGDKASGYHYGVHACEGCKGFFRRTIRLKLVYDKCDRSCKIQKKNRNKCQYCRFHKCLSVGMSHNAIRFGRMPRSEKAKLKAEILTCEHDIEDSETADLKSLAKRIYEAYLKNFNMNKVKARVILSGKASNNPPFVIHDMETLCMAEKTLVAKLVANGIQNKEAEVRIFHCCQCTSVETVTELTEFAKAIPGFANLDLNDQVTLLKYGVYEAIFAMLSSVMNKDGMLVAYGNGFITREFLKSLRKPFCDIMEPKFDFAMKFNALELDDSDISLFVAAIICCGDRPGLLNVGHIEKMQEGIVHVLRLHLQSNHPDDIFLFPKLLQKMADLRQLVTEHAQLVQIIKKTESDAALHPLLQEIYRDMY
# How it was run: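 Enzyme-fragment complementation assay in which ligand-bound PPARalpha translocates and forms an active enzyme that generates chemiluminescence. Cells were plated overnight, exposed to compound for 6 hr at 37 C, and then given detection reagent for 60 min at room temperature.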
# [8] = qHTS assay for small molecule agonists of the antioxidant response element (ARE) signaling pathway measured by Nrf2-dependant transcriptional activity - cell viability counter screen (AID 720653; active means well fitted curve in the direction sought with a large enough effect in the repeat runs; an effect the other way counts as inactive or inconclusive); settings: ARE-bla HepG2 viability, CellTiter-Glo ATP luminescence, 16 h; max response: stronger effect = lower value
# How it was run: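 ARE-bla HepG2 cells treated with compounds for 16 h at 37C; this counter screen measures viability as intracellular ATP by CellTiter-Glo luminescence after 30 min at room temperature.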
# [9] = qHTS assay for cell viability of the p53RE-bla HCT-116 cell line (AID 743292); further: nearly all actives have a fitted effect of over 55% in size
# How it was run: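 After plating at 4,000 cells per well and a 5 h rest at 37 C, HCT-116 cells carrying p53RE-bla received test chemicals in DMSO. Sixteen hours later at 37 C, CellTiter-Glo was added and luminescence recorded following 30 min at room temperature.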
# [10] = target: Nuclear receptor subfamily 1 group I member 2 (Rattus norvegicus) (UniProt Q9R1A7); assay: qHTS assay for small molecule activators of the rat pregnane X receptor (rPXR) signaling pathway (AID 651751; call rule not given here); settings: rPXR reporter cells, luciferase (One-Glo), 24 h
# Sequence of Nuclear receptor subfamily 1 group I member 2 (Rattus norvegicus) (Q9R1A7 whole entry, looked up): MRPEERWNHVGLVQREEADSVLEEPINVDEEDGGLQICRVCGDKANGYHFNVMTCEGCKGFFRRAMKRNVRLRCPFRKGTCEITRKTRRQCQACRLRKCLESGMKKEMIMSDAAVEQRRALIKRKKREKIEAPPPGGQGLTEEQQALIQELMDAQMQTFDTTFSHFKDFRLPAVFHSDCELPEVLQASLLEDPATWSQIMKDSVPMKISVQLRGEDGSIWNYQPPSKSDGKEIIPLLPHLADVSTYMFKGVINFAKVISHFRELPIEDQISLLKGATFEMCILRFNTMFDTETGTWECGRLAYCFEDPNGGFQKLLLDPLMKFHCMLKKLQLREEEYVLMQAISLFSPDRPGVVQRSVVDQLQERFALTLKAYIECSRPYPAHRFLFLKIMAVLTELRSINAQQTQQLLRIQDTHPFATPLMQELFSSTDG
# [11] = qHTS assay for small molecule activators of the human pregnane X receptor (PXR) signaling pathway (AID 720659; call rule not given here)
# [12] = system: Zika virus NS2B-NS3 protease (linked construct); assay: Confirmatory screen NINDS AMC qHTS for Zika virus inhibitors (AID 1347152);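 further: AMC fluorescence gain from cleaved Bz-Nle-KRR-AMC substrate over 15 min; top concentration of the series differs between compounds; nearly all actives have a fitted effect of over 70% in size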
# How it was run: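 Linked NS2B-NS3 protease, 1 nM, in 10 mM Tris-HCl pH 8.0, 0.01% Tween 20; compounds preincubated 15 min at room temperature. Nle-KRR-AMC 10 microM (Km 18.3 µM); 15-min fluorescence change (340/450 nm) fitted to 4-parameter Hill.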
# [13] = target: Catechol O-methyltransferase (Homo sapiens) (UniProt P21964); assay: Confirmatory Screen for Target Class Profiling of Small Molecule Inhibitors of Methyltransferases (AID 1745852); settings: MTase-Glo luminescence, SAH detection, recombinant enzyme; measured here: COMT max response; stronger effect = lower value
# Sequence of Catechol O-methyltransferase (Homo sapiens) (P21964 whole entry, looked up): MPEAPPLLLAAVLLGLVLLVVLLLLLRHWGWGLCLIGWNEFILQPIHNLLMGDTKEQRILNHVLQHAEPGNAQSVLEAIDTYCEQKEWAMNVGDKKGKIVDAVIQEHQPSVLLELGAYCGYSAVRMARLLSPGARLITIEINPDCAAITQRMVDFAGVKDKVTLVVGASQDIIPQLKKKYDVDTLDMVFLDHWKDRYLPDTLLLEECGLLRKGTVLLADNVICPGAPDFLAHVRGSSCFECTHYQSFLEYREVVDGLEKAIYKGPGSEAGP
# [14] = target: Guanidinoacetate N-methyltransferase (Homo sapiens) (UniProt Q14353); assay: as above; settings: activity change, negative = inhibition: at 57.3 µM (top of the series) unless noted
# [15] = target: Nicotinamide N-methyltransferase (Homo sapiens) (UniProt P40261); assay: as above; settings: MTase-Glo luminescence, SAH detection, recombinant enzyme; measured here: NNMT max response; stronger effect = lower value
# Sequence of Nicotinamide N-methyltransferase (Homo sapiens) (P40261 whole entry, looked up): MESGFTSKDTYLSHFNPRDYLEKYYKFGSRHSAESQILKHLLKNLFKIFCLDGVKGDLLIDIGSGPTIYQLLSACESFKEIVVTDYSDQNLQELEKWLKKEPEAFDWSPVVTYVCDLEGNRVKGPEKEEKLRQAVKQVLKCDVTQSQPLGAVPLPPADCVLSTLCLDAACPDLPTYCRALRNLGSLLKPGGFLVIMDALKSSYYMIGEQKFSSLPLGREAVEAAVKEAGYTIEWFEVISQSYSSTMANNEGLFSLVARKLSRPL
# [16] = target: Phenylethanolamine N-methyltransferase (Homo sapiens) (UniProt P11086); assay: as above; settings: MTase-Glo luminescence, SAH detection, recombinant enzyme; measured here: PNMT max response; stronger effect = lower value
# Sequence of Phenylethanolamine N-methyltransferase (Homo sapiens) (P11086 whole entry, looked up): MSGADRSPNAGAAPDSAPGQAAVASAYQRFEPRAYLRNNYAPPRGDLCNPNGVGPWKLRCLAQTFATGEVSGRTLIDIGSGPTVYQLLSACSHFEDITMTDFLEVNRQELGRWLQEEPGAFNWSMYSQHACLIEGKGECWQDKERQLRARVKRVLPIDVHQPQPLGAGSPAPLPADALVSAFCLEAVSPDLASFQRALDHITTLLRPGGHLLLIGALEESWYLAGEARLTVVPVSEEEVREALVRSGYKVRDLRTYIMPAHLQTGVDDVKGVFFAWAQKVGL
smiles,measurement,setting,value
C[N+](C)(C)CC(=O)[O-],Potency,[1],inactive
CCOC(=O)C1(c2ccccc2)CCCN(C)CC1 (centres undefined),Potency,[2],inactive
CN1CC[C@@]23CCCC[C@@H]2[C@@H]1Cc1ccc(O)cc13,Potency,Furin (Homo sapiens),inactive
same,outcome,[3],inactive
same,Potency,[4],inactive
OCCN(CCO)CCO,Potency,[5],inactive
same,activation,[6],-1.09% (inactive)
same,max response,[7],-0.143% (inactive)
same,max response,[8],-4.95% (inactive)
same,outcome,[9],inactive
same,Potency,[2],inactive
same,max response,[10],-1.5% (inactive)
same,outcome,[11],inactive
CC(C)C[C@H]1C(=O)N2CCC[C@H]2[C@]2(O)O[C@](NC(=O)[C@@H]3C[C@@H]4c5cccc6[nH]cc(c56)C[C@H]4N(C)C3)(C(C)C)C(=O)N12,Potency,[2],inactive
CCOc1cc(C=O)ccc1O,Potency,[5],inactive
same,activation,[6],-0.0137% (inactive) and -0.605% (inactive)
same,max response,[7],-3.28% (inactive) and -2.59% (inactive)
same,max response,[8],-16.9% (inactive) and 0.643% (inactive)
same,outcome,[9],inactive
same,max response,[10],-3.58% (inactive) and -0.453% (inactive)
same,outcome,[11],inactive
C[C@@H]1[C@@H]2Cc3ccc(O)cc3[C@@]1(C)CCN2CCc1ccccc1,Potency,Furin (Homo sapiens),inactive
same,outcome,[3],inactive
same,Potency,[12],inactive
same,Potency,[4],inactive
CC(C)=CCN1CC[C@]2(C)c3cc(O)ccc3C[C@H]1[C@H]2C,Potency,[2],inactive
CC(=O)O[C@H]1C[C@H](O[C@H]2[C@@H](O)C[C@H](O[C@H]3[C@@H](O)C[C@H](OC4CC[C@@]5(C)C(CC[C@@H]6[C@@H]5CC[C@]5(C)[C@@H](C7=CC(=O)OC7)[C@@H](O)C[C@]65O)C4)O[C@@H]3C)O[C@@H]2C)O[C@H](C)[C@H]1O[C@@H]1O[C@H](CO)[C@@H](O)[C@H](O)[C@H]1O (some centres undefined),Potency,[1],0.794 µM (active)
CNC(C)CC1CCCCC1 (centres undefined),Potency,[2],inactive
COC(=O)[C@H]1[C@@H](OC(=O)c2ccccc2)C[C@@H]2CC[C@H]1N2C,Potency,[1],inactive
same,Potency,[2],inactive
N#Cc1ccc(N2CCN(C(=O)COc3ccc4[nH]cc(CCN)c4c3)CC2)cc1,activity,[13],-2.1%
same,"activity change, negative = inhibition",[14],0.371%
same,activity,[15],2.26%
same,activity,[16],2.22%
